From PubChem BioAssay AID2284168 (EPA ToxCast)
Activity calls are given as the source filed them. Rule for the calls: active = hit-call score of the fitted dose curve at least 0.9, where 1 is the maximum; inactive = score below 0.9.

Target: human Opioid Receptor delta (DOP) Agonism, OPRD1 (gene 4985) (UniProt P41143)
Assay: ERF_FR_GPCR_hOPRD1: Eurofins (ERF) G Protein-Coupled Receptor (GPCR) Radioligand Binding LeadHunter Assay for human Opioid Receptor delta (DOP) Agonism
Description: ERF_FR_GPCR_hOPRD1 is a biochemical, single-readout assay that uses extracted gene-proteins in a cell-free assay. Measurements were taken 1 hour after chemical dosing in a 96-well plate. See delta (DOP) Human Opioid GPCR Binding (Agonist Radioligand) Assay, Cerep.ERF_FR_GPCR_hOPRD1 is an assay component calculated from the ERF_FR_GPCR_hOPRD1 assay. It is designed to measure radioligand binding using a type of binding reporter as detected by scintillation counting with radiometry technology.Data from the assay component ERF_FR_GPCR_hOPRD1 was analyzed at the assay endpoint, ERF_FR_GPCR_hOPRD1, in the positive analysis fitting direction relative to DMSO as the negative control and baseline of activity. Using a type of binding reporter, gain-of-signal activity can be used to understand changes in binding as they relate to gene OPRD1. To generalize the intended target to other relatable targets, this assay endpoint is annotated to the gpcr intended target family, where the subfamily is opioid.
Human cells are incubated for 60 minutes at room temprature with [3H]DADLE ligand (0.5 nM) and DPDPE as control inhibitor. Test Sample Requirements: Minimum for 1) Screen: 60 ul of 10 mM stock -OR- 1 mg (pre-weighed) for 10 uM final testing. 2) Dose Response: 90 ul of 10 mM stock -OR- 1 mg (pre-weighed) for a top concentration at 10 uM.

Sequence of human Opioid Receptor delta (DOP) Agonism, OPRD1 (gene 4985) (P41143 whole entry, looked up): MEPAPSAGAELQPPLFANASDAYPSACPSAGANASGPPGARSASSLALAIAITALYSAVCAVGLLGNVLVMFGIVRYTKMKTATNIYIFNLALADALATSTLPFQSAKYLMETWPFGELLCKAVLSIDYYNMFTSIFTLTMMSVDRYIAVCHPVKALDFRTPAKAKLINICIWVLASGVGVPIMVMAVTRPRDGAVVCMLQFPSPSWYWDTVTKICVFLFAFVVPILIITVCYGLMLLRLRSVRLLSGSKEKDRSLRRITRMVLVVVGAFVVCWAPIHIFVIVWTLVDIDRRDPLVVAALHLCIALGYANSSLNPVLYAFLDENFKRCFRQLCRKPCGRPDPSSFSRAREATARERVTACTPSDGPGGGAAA

**Q.** With `O=C(/C=C/c1ccc(O)cc1)CC(=O)/C=C/c1ccc(O)cc1` as the compound, how does the AC50 read?
**A.** 1500 nM (active)
